Over roughly 24,000 sequences, “enrichment r” has its median near 0.99; the highest 2% begin near 3.7. This excerpt belongs to a sample that is enriched for the highest values.

The labels stand for the following.
T1: UNK ZnF1-3 (human, UniProt Q9C0B0 31-174)
T1 sequence: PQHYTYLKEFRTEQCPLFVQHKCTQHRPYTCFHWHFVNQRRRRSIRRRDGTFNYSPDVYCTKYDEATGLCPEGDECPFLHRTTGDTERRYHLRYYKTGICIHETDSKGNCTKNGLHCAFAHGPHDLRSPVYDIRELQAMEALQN

B1: chr5:61651017:61651018:+_ENSG00000068796_ENST00000381103|hu_hu|FALSE|FALSE (ssRNA)
RNA: GGGAGUUCUACAGUCCGACGAUCCCUAUGUUCAUCAAUAGGAUCUGCUGUUGUUAAUGGUCUAUAAUCCAAACUUCCUCUAAAGUCUCUGAUCAUACACAUAAUUUCAUAAUUUGGGUUUGUAGCAUCAACGUCCUGGGCUCUCAACAGAGGAUUGAGCAUCA
B2: chrX:131339380:131339381:-_ENSMUSG00000033436_ENSMUST00000035559|mus_hu|FALSE|FALSE (ssRNA)
RNA: GGGAGUUCUACAGUCCGACGAUCACUGAGAAGUUUCUUCAACAUAUCUGGAUUUUCAGCAAAAUUCGAAAGGAUUUUCAAAAUCUCAACCUUGAUUUUUCCACCUCCCUGAGAUAGCAAACGGAAAAAGUUUGCAAUGGAAUUCAACAGAGGAUUGAGCAUCA
B3: chr8:95500983:95500984:-_ENSG00000164944_ENST00000437199|hu_hu|hu_hu_hu_mus_True|58_68 (ssRNA)
RNA: GGGAGUUCUACAGUCCGACGAUCAGAACACAUCUAUCGAGUAAAGGACCGUACAUGACGGCCUCUAACCACUGCCUCCACUAACAACUUUCCUCUCGAGCCUCCACUGCCGCUAUUUGUACUAGCCCAGGACGGUCCCAGGCCCAACAGAGGAUUGAGCAUCA
B4: 37721237_37722996_1653_CDS_ENSG00000082068_ENST00000265107|human|control|control (ssRNA)
RNA: GGGAGUUCUACAGUCCGACGAUCUGCCUUCCGCUGGGUUUUAACCACACAUAAUUUUGCUCCCCUCUGACUCUUGUUGGGGUCGUAAUAGACUUUAGCCAAUCCAUUUCCAGUUCCAACCAUGAUCUGGUUCAGCUUUGGAUGCAACAGAGGAUUGAGCAUCA
B5: 55795476_55800851_1969_CDS_ENSG00000138041_ENST00000407823|human|control|control (ssRNA)
RNA: GGGAGUUCUACAGUCCGACGAUCCCGCCUCAUAAAGCGAAGGGCACACAAGGCCAGAAAAGUGUGCUUUGAAUUCAUCAAGACCAAGACUCUUCUUAGCAAGUCCUUGUUCAUAAUAUAGUUUUUUAUGUGAUAUGUGUGAUGCAACAGAGGAUUGAGCAUCA
B6: chr19:8913615:8913616:-_ENSMUSG00000071658_ENSMUST00000096259|mus_hu|mus_mus_mus_hu_False|1_98 (ssRNA)
RNA: GGGAGUUCUACAGUCCGACGAUCAGGGUACCAAAACACCCUGCCUCAAAUGGGUGCCCCACCCAGUAGGGAGUUGCAGCUGAAAGUAUCUGAUGCAGAAGCAGUGACUAUACGAAAGGAGGCCCCUGGGGAGGGCCCGAGAUCCAACAGAGGAUUGAGCAUCA
B7: 69202206_69203042_311_CDS_ENSG00000135679_ENST00000462284|human|control|control (ssRNA)
RNA: GGGAGUUCUACAGUCCGACGAUCUGAGGUGGUUACAGCACCAUCAGUAGGUACAGACAUGUUGGUAUUGCACAUUUGCCUGCUCCUCACCAUCCGGGGUUUUCGCGCUUGGAGUCGGGGGUCCCUCAAGACUCCCCAGUUUCCCAACAGAGGAUUGAGCAUCA
B8: chr4:40680069:40680070:+_ENSMUSG00000028410_ENSMUST00000030118|mus_hu|motif|central (ssRNA)
RNA: GGGAGUUCUACAGUCCGACGAUCAAAAUCAGAGCUUUUAUAUUUGCGUUUAUUCUUCAUUUAACUUUUUAAAACACGGCGGUAGUUUAUUAAAACAAAAACAAGAGCAAGUAGUGAGCAUAUUAUGAUUACAGUCCUUCACUCCAACAGAGGAUUGAGCAUCA
B9: chr1:135503150:135503151:-_ENSMUSG00000090553_ENSMUST00000166915|mus_hu|motif|central (ssRNA)
RNA: GGGAGUUCUACAGUCCGACGAUCUUCUGCAUCAUCUAAUACAAGGUUCAUAUACUCAUCAAAACCAAUGAUACAGCCUUCGGUCCGCAUAUUCACUUGCUCAUAGAGCCACACCUGAAUCCGCGAUCUCUGAAAUAAUCAUAACAACAGAGGAUUGAGCAUCA
B10: chr14:31337589:31337590:+_ENSMUSG00000021962_ENSMUST00000022535|mus_mus|motif|central (ssRNA)
RNA: GGGAGUUCUACAGUCCGACGAUCAAUGACCUGUAUCAUAGAAACGAAGACACUUUUCAUUCAAAGAAUAUCUCAAAAUUACGGUUGCUGAAAUAAUCAAAUUCUACAUUAAAAUAUUACCAAACACCAUUACAUGCCAUAAAACAACAGAGGAUUGAGCAUCA
B11: chr1:130270616:130270617:-_ENSMUSG00000026356_ENSMUST00000027602|mus_hu|FALSE|FALSE (ssRNA)
RNA: GGGAGUUCUACAGUCCGACGAUCGUAAUGGUAAUUAAAAGCCAUUUCAAUGUCCAAACCAACAAACUCAGUUAGAUGUCUAUGGGUAUUAGAGUCUUCCGCUCUGAAUACUGGUCCAAUAGAGAAAACCUUCUCAAAAUCAGCCAACAGAGGAUUGAGCAUCA
B12: 116785305_116785425_2892_3pUTR_ENSMUSG00000055531_ENSMUST00000069168|mouse|control|control (ssRNA)
RNA: GGGAGUUCUACAGUCCGACGAUCAAAAAAUGAAAGAAAGGAAAAAAAAAGAAAAAAAAAUCAGCUGAUUAACUCUAAUCAAGCAUAGAUCAACAAGGUUACAGGAAUACACACACAAUUCCUUGAGCCAUGAAGACAGUGUAACAACAGAGGAUUGAGCAUCA
B13: 97946324_97946444_1485_ncRNA_ENSMUSG00000021666_ENSMUST00000159321|mouse|control|control (ssRNA)
RNA: GGGAGUUCUACAGUCCGACGAUCUGAUUCUGAAAUCAUGUAAAUUAAGAUUUGUUAGGCUGUUUUUUUUUUAAAUAAACCAUCUUUUUAUUGAUUGAAUCUUUCUAUCCCUGAAUCAAACACUGAAUCUUUUAUGUGAGCAGCCAACAGAGGAUUGAGCAUCA
B14: 67235911_67236031_3360_3pUTR_ENSMUSG00000036371_ENSMUST00000042990|mouse|control|control (ssRNA)
RNA: GGGAGUUCUACAGUCCGACGAUCAACAUUCAAAAAUCUUAAACAAGAAUUAUCUUACGAUAAUGAAAAAGGGAAACCAAGAAACAUAUAAAGGGGUUCCCACUUGAUUGCUUUUAUCUUUUAGGAAAUGAGCAUGAAAAUAAACAACAGAGGAUUGAGCAUCA
B15: chr1:100327937:100327938:+_ENSG00000162688_ENST00000361915|hu_hu|motif|central (ssRNA)
RNA: GGGAGUUCUACAGUCCGACGAUCUUCUUUUGCAACCCUAAGUCUGCUUUCCCAUUCAUCAAAAGGUCCCAAACACUUAGCGGAAAAUGUCUGAAGAGUAACACAGUCCAAGGGUAGCACAUGAUUAUCAGCACCAACACGUAACAACAGAGGAUUGAGCAUCA
B16: chr5:122939345:122939346:-_ENSMUSG00000029467_ENSMUST00000031423|mus_mus|FALSE|FALSE (ssRNA)
RNA: GGGAGUUCUACAGUCCGACGAUCCUUUCUGUCCUGUCGAUACACUUUGCCCAUUUCAGGCUCAUAUUCCUUAAGAGCUUCUAUUGCAUUUUCAGCAUUUCUUUCCUGCCACACACCCACGAUUGCAUUGGCUACCAAGAUAAGCAACAGAGGAUUGAGCAUCA
B17: chr1:38489359:38489360:+_ENSG00000183520_ENST00000537711|hu_mus|FALSE|FALSE (ssRNA)
RNA: GGGAGUUCUACAGUCCGACGAUCAGUCAUGAUUACAAAACAGGAAGACCAAGCCAUUUGAAUUAAUAAAAUCUGAAGUUAUUACAAAAGACAGGAGGAAAAGAUAAUAAUUCUUUUCGAUACAGAAUGCUGAGGCUUAAUUUUCAACAGAGGAUUGAGCAUCA
B18: chr3:41281487:41281488:+_ENSG00000168036_ENST00000349496|hu_hu|motif|central (ssRNA)
RNA: GGGAGUUCUACAGUCCGACGAUCCUACGAGAGACUUAAAAAACAGUUACUGCAAAAAAAAAAAAAAAAAAAAAAAAAGAGCGGCUUCAAAGCAAGCAAAGUCAGUACCAUUACAGAUAUUCUUAAAAAAAAAAAAAAAAAAAUCAACAGAGGAUUGAGCAUCA
B19: chr1:58468927:58468928:-_ENSMUSG00000026034_ENSMUST00000148330|mus_mus|mus_mus_mus_hu_False|38_108 (ssRNA)
RNA: GGGAGUUCUACAGUCCGACGAUCAAUCUAUAAUUACGAUGUUCAUUACCUUAGCUAUGUACUUAAUGAACCAAAUUACCCAAACAAAAUAAACAUGUUUACAAAUUAAUGUUAAGAAUUUACAAAGCUGUACAAAAUAACUUACAACAGAGGAUUGAGCAUCA
B20: chr7:40134317:40134318:+_ENSG00000065883_ENST00000340829|hu_mus|FALSE|FALSE (ssRNA)
RNA: GGGAGUUCUACAGUCCGACGAUCGGAAGGGUCAUUGCUGUUUGUGAGGACUGUGAUAGGACCAUGGCUAUAUUCAAAUCUAUGGUCCUUGUCUCCACUAAACAACAUGGGACCAGCAUUGAGGUAAAUGUCUCCAUAUCCAGCCAACAGAGGAUUGAGCAUCA
B21: chr11:61557309:61557310:-_ENSG00000134825_ENST00000537328|hu_mus|FALSE|FALSE (ssRNA)
RNA: GGGAGUUCUACAGUCCGACGAUCGAUGCCAACCCAGAGCAGGAGGAAGAGGACUCCAAAGCCCAUGAAGAGUGAGGCCACCAAGGAGAUGAGGAGCUCUUUGUAAAUAUCGCGUGUGUACUUGGUAGAGGUGACCUCGUAAACCAACAGAGGAUUGAGCAUCA
B22: chr17:60744165:60744166:+_ENSG00000011028_ENST00000303375|hu_mus|FALSE|FALSE (ssRNA)
RNA: GGGAGUUCUACAGUCCGACGAUCGUUGAGGUACUUGAGGGGUGAGUUGUCUGACCACUGCCAGCCUCCACUGGUAUCCAGGUCAUUAAGGCCAAUCCAUAGCGUGGAGCUGUAGCCCGUGAGGAGCCCGUUGAUGUAGGUCUGCAACAGAGGAUUGAGCAUCA

This test addresses T1, UNK ZnF1-3. As to the kind of experiment: nsRBNS (natural sequence RNA bind-n-seq); RBNS binding buffer (assumed for nsRBNS): 25 mM Tris pH 7.5, 150 mM KCl, 3 mM MgCl2, 0.01% Triton X-100, 500 ug/ml BSA, 20 U/ml SUPERase-In, 4 C; UNK is unkempt and MSI1 is Musashi-1; names of the RNAs are library labels; protein concentration not given here; high values mean tight binding.
With B1, the binding signal turned out to be 1.64 enrichment R.
B2 returned a binding signal of 0.897 enrichment R.
Turning to B3, the binding signal was 1.3 enrichment R.
Then B4, with 0.501 enrichment R; and B5, with 2.04 enrichment R.
B6 displayed a binding signal of 1.7 enrichment R.
In the case of B7, the binding signal is 0.532 enrichment R.
The value for B8 was 1.05 enrichment R; that for B9 was 1.18 enrichment R; that for B10 was 0.998 enrichment R.
B11 showed a binding signal of 0.771 enrichment R.
Then B12, with 4.36 enrichment R; and B13, with 0.66 enrichment R; and B14, with 5.78 enrichment R.
Consider B15, for which the binding signal was determined as 1.32 enrichment R.
As for B16, the binding signal was found to be 0.9 enrichment R.
The molecule B17 yielded a binding signal of 8.05 enrichment R.
Molecule B18 yielded a binding signal of 8.09 enrichment R.
In turn, B19 registered a binding signal of 0.436 enrichment R.
The value for B20 was 0.887 enrichment R.
Turning to B21, the binding signal turned out to be 2.5 enrichment R.
On to B22, for which the binding signal was determined as 1.03 enrichment R.

The values above are taken from paper PMC12136788.
